Measurements: PubChem BioAssay (NCATS)
“And” between values parts separate entries of the source, which are not always exact repeats. Equal values may be shown once. Inconclusive results are not listed. A call without a number means that no potency is given here. Unmarked numbers belong to inactive results. The source made the active and inactive calls. Calls follow the shape of the dose curve; as a rule, active = well fitted curve in the direction sought with a large enough effect; inconclusive = small, poorly fitted or top-dose-only effect, or another doubt; inactive = no such curve, though single readings can be large; an effect the other way counts as inactive or inconclusive.

Legend:
[1] = biological target: Calcium and integrin-binding protein 1 (Homo sapiens) (UniProt Q99828); assay: Primary qHTS for Identification of Calcium Integrin Binding Protein 1 (CIB1) Competitor (AID 1508620)
Sequence of Calcium and integrin-binding protein 1 (Homo sapiens) (Q99828 whole entry, looked up): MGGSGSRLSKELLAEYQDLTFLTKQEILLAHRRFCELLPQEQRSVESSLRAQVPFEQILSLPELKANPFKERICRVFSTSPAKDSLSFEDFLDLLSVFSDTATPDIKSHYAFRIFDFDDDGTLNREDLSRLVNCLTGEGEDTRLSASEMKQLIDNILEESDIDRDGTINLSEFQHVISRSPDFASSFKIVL
In short: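 Fluorescence polarization competition: CIB1-GST (1 uM final) preincubated with compound 15 min at room temperature, then FITC-labeled alphaIIb peptide (100 nM final) added for another 15 min. Polarization read at Ex 480/Em 540.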

[2] = Primary qHTS for inhibitors of nuclear receptor binding SET domain protein 2 (NSD2) in an isogenic RCH-ACV NSD2 p.E1099K mutant (9B) (AID 1645876); also: nearly all actives have a fitted effect of over 70% in size
[3] = Primary qHTS for inhibitors of nuclear receptor binding SET domain protein 2 (NSD2) in an RCH-ACV wild type WT cells (2C) (AID 1645877); also: nearly all actives have a fitted effect of over 70% in size
Potency is read from the fitted curve at half-maximal effect.

| SMILES | Potency [1] | Potency [2] | Potency [3] | activity change, negative = viability loss [2] | activity change, negative = cell killing [3] |
| --- | --- | --- | --- | --- | --- |
| COc1cc(/C=C/C(=O)NCCn2c(C(F)(F)F)cc3ccccc32)cc(OC)c1OC | inactive | inactive | inactive |  |  |
| O=C(Nc1ccnc(NC(=O)C2CC2)c1)c1c(Cl)cccc1Cl | inactive | 2.95 µM (active) | 2.95 µM (active) |  |  |
| C[C@]12CC[C@@H]3c4ccc(O)c(O)c4CC[C@H]3[C@@H]1CCC2=O | inactive | 18.3 µM (active) | 11.5 µM (active) |  |  |
| O=C(c1c(F)ccc(NS(=O)(=O)N2CC[C@@H](F)C2)c1F)c1c[nH]c2ncc(-c3cnc(C4CC4)nc3)cc12 | inactive | 11.8 µM (active) | 11.6 µM (active) |  |  |
| COc1ccccc1C(=O)Nc1cccc(NC(=O)c2cccc(C)c2)c1 | inactive | inactive | inactive |  |  |
| CC(C)CCNC(=O)[C@H](CC(C)C)NC(=O)[C@H]1O[C@@H]1C(=O)O | inactive | inactive | inactive |  |  |
| C=C1/C(=C/C=C2\CCC[C@]3(C)[C@@H]([C@H](C)CC[C@@H](O)C(C)(C)O)CC[C@@H]23)C[C@@H](O)C[C@@H]1O | inactive | 18.3 µM (active) | 10.3 µM (active) |  |  |
| C=C1CC2OC(=O)C(=C)C2C(O)/C=C(\C)CCC1O (stereo not given) | inactive | 18.3 µM (active) | 16.3 µM (active) |  |  |
| Cc1cc(F)c(C(=O)Nc2cccc(-c3nncn3C(C)C)n2)cc1-n1cnc(C2CC2)c1 | inactive | 11.8 µM (active) | 9.34 µM (active) |  |  |
| Fc1ccc2[nH]ccc2c1-c1nc(N2CCOCC2)c2sc(CN3CCN(CC4CC4)CC3)cc2n1 | inactive | 205 nM (active) and 3.72 µM (active) | 365 nM (active) and 833 nM (active) |  |  |
| C=C[C@@]1(C)C=C2C(=O)C(O)=C3[C@](C)(C(=O)O)CC[C@@H]4C[C@]34[C@]2(O)C(=O)C1 | inactive | 10.1 µM (active) | 2.53 µM (active) |  |  |
| CC1(C)CC[C@]2(C(=O)O[C@@H]3O[C@H](CO)[C@@H](O)[C@H](O)[C@H]3O)CC[C@]3(C)C(=CCC4[C@@]5(C)CC[C@H](O[C@@H]6O[C@H](C(=O)O)[C@H](O)[C@H](O)[C@H]6O)C(C)(C)C5CC[C@]43C)[C@@H]2C1 (stereo not given in full) | inactive | 6.08 µM (active) | 5.41 µM (active) |  |  |
| COc1cc(/C=C2\CCCN([C@@H](C)c3ccc(F)cc3)C2=O)ccc1-n1cnc(C)c1 | inactive | 11.5 µM (active) | 12.9 µM (active) |  |  |
| Cn1ccc(NC(=O)c2cc(Oc3ccc(C(=O)N4CCC4)c(F)c3)c3c(c2)OC(C)(C)C3)n1 | inactive | inactive | inactive |  |  |
| Cn1cc(-c2cnn3c(N)c(Br)c(C4CCCNC4)nc23)cn1 (stereo not given) | inactive | 1.18 µM (active) | 1.05 µM (active) |  |  |
| COc1cc(C(C)=O)c(OC)c2c1OC(C)(C)C=C2 | inactive | inactive | inactive |  |  |
| C=C1[C@@H](OC(C)=O)CC[C@@]2(C)[C@@H](OC(C)=O)[C@H](OC(C)=O)C3=C(C)C[C@H](OC(=O)C(C)CC)[C@@H]([C@@H](OC(C)=O)[C@H]12)C3(C)C (stereo not given in full) | inactive | 1.21 µM (active) | 1.21 µM (active) |  |  |
| Cc1ccc(C)c(-c2cc(C(F)(F)F)nn2-c2ccc(S(N)(=O)=O)cc2)c1 | inactive | 20.5 µM (active) | 25.8 µM (active) |  |  |
| CC1CCCC[C@H]2C(=O)C=C[C@H](O)[C@@H]2CC(=O)O1 (stereo not given in full) | 28.2 µM (active) | 3.25 µM (active) | 2.05 µM (active) |  |  |
| CCn1nc(C2CCN(C(=O)CCO)CC2)nc1-c1cnc(N)c(-c2nnc(C(C)(C)C)o2)n1 | inactive | 164 nM (active) and 296 nM (active) | 64.9 nM (active) and 263 nM (active) |  |  |
| COC(=O)C1=CO[C@@H](O[C@@H]2O[C@H](CO)[C@@H](O)[C@H](O)[C@H]2O)[C@H]2[C@@H]1C=C[C@]21C=C([C@H](C)OC(=O)/C=C/c2ccc(O)cc2)C(=O)O1 | inactive | 0.383 µM (active) | 0.483 µM (active) |  |  |
| O=c1cc(NCCCN[C@@H]2CCOc3c(Br)cc(Br)cc32)[nH]c2ccsc12 | inactive | 20.5 µM (active) | 20.5 µM (active) |  |  |
| OC[C@H]1O[C@@H](OC/C=C/c2ccc(O)cc2)[C@H](O)[C@@H](O)[C@@H]1O | inactive | inactive | inactive |  |  |
| CCC(CC)(NC(=O)C(C)C)C(=O)N[C@@H](CCCN=C(N)N)C(=O)NC1(C(=O)NC(c2ccc(F)cc2)c2ccc(F)cc2)CCCC1 | inactive | inactive | inactive |  |  |
| COC1CC(O[C@H]2CC[C@]3(C)C4CC[C@]5(C)C(C6=CC(=O)OC6)=CCC56OC46CC[C@@H]3C2)OC(C)C1O[C@@H]1O[C@H](CO[C@@H]2O[C@H](CO)[C@@H](O)[C@H](O)[C@H]2O)[C@@H](O)[C@H](O)[C@H]1O (stereo not given in full) | inactive | 1.54 µM (active) | 2.75 µM (active) |  |  |

| SMILES | Potency [1] | Potency [2] | Potency [3] | activity change, negative = viability loss [2] | activity change, negative = cell killing [3] |
| --- | --- | --- | --- | --- | --- |
| COc1ccncc1C(=O)NC(=O)Nc1ccc(-c2ccccc2)c(C(F)(F)F)c1 | inactive | inactive | inactive |  |  |
| CC[C@H]1OC(=O)[C@H](C)[C@@H](O[C@H]2C[C@@](C)(OC)[C@@H](O)[C@H](C)O2)[C@H](C)[C@@H](O[C@H]2O[C@H](C)C[C@H](N(C)C)[C@H]2O)[C@](C)(O)C[C@@H](C)C(=O)[C@H](C)[C@@H](O)[C@]1(C)O | inactive | inactive | inactive |  |  |
| COC(=O)CC[C@@H](C)C1CCC2C3CCC4C[C@H](OC(C)=O)CCC4(C)C3C[C@H](O)C21C (stereo not given in full) | inactive | inactive | inactive |  |  |
| CS(=O)(=O)c1ccc(Oc2cc(F)cc(C#N)c2)c2c1[C@H](O)C(F)(F)C2 | inactive | inactive | inactive |  |  |
| CC[C@@H](C)Nc1cc(C(=O)NC2CC3CCC(C2)N3c2ccc(C(=O)C3CC3)cn2)c(C)cc1C(N)=O (stereo not given in full) | inactive | 0.118 µM (active) | 0.132 µM (active) |  |  |
| COC1CC(=O)C23C(=O)NC(Cc4c[nH]c5ccccc45)C2C(C)C2(C)OC2C3/C=C/CC(C)CC1O (stereo not given) | inactive | 3.17 µM (active) | 2.52 µM (active) |  |  |
| C=CC(=O)N1CCCN(c2cc(NCCC(=O)O)nc(-c3ccccn3)n2)CC1 | inactive | inactive | inactive |  |  |
| Cc1ccc(C(C)C)c(O[C@@H]2O[C@H](CO)[C@@H](O)[C@H](O)[C@H]2O)c1 | inactive | inactive | inactive |  |  |
| CC(C)C(C)C(O)C1CC23CC(=O)C4(O)C(=C2CCC3C1C)C=CC1(O)CC(O)CCC14C (stereo not given) | inactive | inactive | inactive |  |  |
| O=C(Nc1cnc(Cl)nc1)c1ccc(F)c(F)c1 | inactive | inactive | inactive |  |  |
| C/C1=C\[C@@H](C)C[C@@H](C)[C@@H](Cc2cnco2)OC(=O)/C(C)=C/[C@@H](C)C[C@@H](C)[C@@H](Cc2cnco2)OC1=O | inactive | 1.78 µM (active) | 3.17 µM (active) |  |  |
| CC1=CC2/C=C(\C)CCC(O)C(=O)C(O)CC(=O)C23C(=O)NC(CC(C)C)C3C1C (stereo not given) | inactive | 11.2 µM (active) | 6.32 µM (active) |  |  |
| C=C1C(=O)O[C@@H]2/C=C(\C)CC/C=C(/C=O)[C@H](OC)[C@@H](OC(=O)C(C)C)[C@@H]12 | inactive | 8.01 µM (active) | 3.19 µM (active) |  |  |
| NC(=O)CCCSc1nc(N)nc(-c2c(Cl)cc3c4c(cccc24)COC3)n1 | inactive | 0.183 µM (active) | 0.23 µM (active) |  |  |
| CCc1cc(C(N)=O)ccc1-n1nc(C(C)C)c2c(-n3cnc(-c4cnn(C)c4)c3)ccnc21 | inactive | 1.18 µM (active) | 1.05 µM (active) |  |  |
| CCCCCc1ccc(/C=C/C(=O)Nc2cc(Cl)ccc2C(=O)O)cc1 | inactive | inactive | inactive |  |  |
| CC(=O)O[C@H]1CC(C)(C)CC2[C@]13CO[C@@]21CCC2[C@@]4(C)CC[C@H](O[C@@H]5OC[C@H](O[C@@H]6O[C@H](CO)[C@@H](O)[C@H](O)[C@H]6O[C@@H]6OC[C@@H](O)[C@H](O)[C@H]6O)[C@H](O)[C@H]5O[C@@H]5O[C@H](CO)[C@@H](O)[C@H](O)[C@H]5O)[C@@](C)(CO)C4CC[C@@]2(C)[C@]1(C)C[C@H]3O (stereo not given in full) | inactive | 2.45 µM (active) | 3.88 µM (active) |  |  |
| Cc1ccc(NC(=O)c2ccc(CN3CCNCC3)cc2)cc1Nc1nccc(-c2cccnc2)n1 | inactive | 16.3 µM (active) and 14.8 µM (active) | 18.3 µM (active) and 14.8 µM (active) |  |  |
| Nc1nc(Cl)nc2c1ncn2C1OC(CO)C(O)C1F (stereo not given) | inactive | 0.0092 µM (active) | 0.0082 µM (active) |  |  |
| COC1CC(O[C@H]2CC[C@]3(C)C4CC[C@@]5(C)C(=O)[C@]4(CC[C@@H]3C2)CC[C@@H]5C2=CC(=O)OC2)OC(C)C1OC1OC(COC2OC(CO)C(O)C(O)C2O)C(O)C(O)C1O (stereo not given in full) | inactive | 1.54 µM (active) | 2.75 µM (active) |  |  |
| CC(=O)OC1[C@H]2[C@@H](C[C@@H](C)[C@@H]3C=CC(=O)[C@@]13C)OC(=O)[C@@H]2C (stereo not given in full) | inactive | 10.3 µM (active) | 7.28 µM (active) |  |  |
| COc1ccc(CCc2nc3cc(-c4c(C)noc4C)ccc3n2CC(C)N2CCOCC2)cc1Cl (stereo not given) | inactive | 2.3 µM (active) | 2.58 µM (active) |  |  |
| CC(C)NC(=O)N1CC[C@H](N=C2Nc3cc(F)ccc3N(CC(F)F)c3ccc(Cl)cc32)C1 | inactive |  |  | -17% [at 9.23 µM] | 1.84% [at 9.23 µM] |
| CN(C)CCOC(C)(c1ccccc1)c1ccc(Cl)cc1 (stereo not given) | inactive | 11.5 µM (active) | 10.3 µM (active) |  |  |
| Cc1[nH]c2ccccc2c1CCNCc1ccc(/C=C/C(=O)NO)cc1 | inactive | 18.3 nM (active) and 52.5 nM (active) | 18.3 nM (active) and 52.5 nM (active) |  |  |
